In PubChem BioAssay AID1209 (Sanford-Burnham Center for Chemical Genomics, 2008):
The whole screen tested about 190,000 compounds, of which about 810 (0.43%) were called active. The list comes from a sample in which actives are over-represented; it also holds similar structures and randomly drawn compounds. Values without a mark were called inactive. Rule as the data show it: active = inhibition above about 50%; inactive = the rest.

The molecules below were run against Mannose-6-phosphate isomerase (Homo sapiens) (UniProt P34949) (assay: inhibitors of human PMI, primary screen, biochemical, fluorescence intensity, coupled assay (AID 1209;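 also: plate controls were DMSO vehicle for no effect and wells lacking substrate for full effect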)). Conditions: purified PMI enzyme, at 20 µM, hits give high values.
Chain of Mannose-6-phosphate isomerase (Homo sapiens) (P34949 whole entry, looked up): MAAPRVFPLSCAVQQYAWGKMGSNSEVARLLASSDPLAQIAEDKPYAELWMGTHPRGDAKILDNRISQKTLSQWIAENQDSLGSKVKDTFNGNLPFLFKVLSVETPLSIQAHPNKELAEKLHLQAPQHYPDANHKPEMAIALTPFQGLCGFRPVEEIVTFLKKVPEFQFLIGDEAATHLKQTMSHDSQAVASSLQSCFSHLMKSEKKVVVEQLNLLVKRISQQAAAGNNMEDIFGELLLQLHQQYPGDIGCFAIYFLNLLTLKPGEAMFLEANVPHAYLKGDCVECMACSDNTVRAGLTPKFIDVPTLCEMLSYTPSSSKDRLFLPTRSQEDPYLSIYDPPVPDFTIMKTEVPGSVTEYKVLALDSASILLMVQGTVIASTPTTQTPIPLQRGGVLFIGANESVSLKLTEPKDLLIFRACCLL

Compared with `CN(C)C(=O)COc1ccc(Br)cc1`, `COc1ccc(OCC(=O)N/N=C(\C)c2cc3ccccc3o2)cc1` is lower in inhibition: 8.1% for the first, 4.9% for the second.

Going from `O=C(NN=C1CCCC1)c1sc2ccccc2c1Cl` to `O=C(N/N=C/c1c[nH]c2ccccc12)c1sc2ccccc2c1Cl`, the inhibition rises from -19.6% to 17.1%.

First: COc1ccc(N(C(=O)CCl)C(C(=O)NCCc2ccccc2)c2cccs2)cc1Cl (stereo not given)
Second: COc1ccc(C)cc1NC(=O)C(Sc1nnc2ccccn12)c1ccccc1 (stereo not given)
The inhibition of the first is lower: -8.6% for the first, -1% for the second.

First: Cc1noc(NS(=O)(=O)c2ccc(NC(=O)C34CC5CC(C3)CC(n3cnc(Br)n3)(C5)C4)cc2)c1C
Second: CCc1ccc(NC(=S)Nc2ccc(S(=O)(=O)Nc3ncccn3)cc2)cc1
The inhibition of the first is higher: 0.3% for the first, -1.7% for the second.

First: O=C(CN1C(=O)CCC1=O)c1ccc(-c2ccccc2)cc1
Second: N#CCCn1cc(/C=N/NC(N)=S)c(-c2ccc(-c3ccccc3)cc2)n1
The inhibition of the first is lower: 5.6% for the first, 21.7% for the second.

Going from `CC(=O)Nc1nc(SCc2ccc(Cl)cc2Cl)n[nH]1` to `O=c1cc(O)c2sc(Nc3ccc(F)c(Cl)c3)nc2[nH]1`, the inhibition rises from 2% to 41.4%.

First: Nn1c(COc2ccc(Cl)cc2)nc2ccccc2c1=O
Second: COc1ccc(N=Nc2cnc(C)nc2-c2ccccc2)cc1
The inhibition of the first is lower: -0.6% for the first, 3.6% for the second.

First: CC(=O)Nc1ccc(S(=O)(=O)N2CCN(C(=O)c3cccnc3)CC2)cc1
Second: CS(=O)(=O)N(CC(=O)Nc1ccc(S(=O)(=O)N2CCCC2)cc1)c1ccccc1F
The inhibition of the first is higher: 17.8% for the first, 2.4% for the second.

Compared with `CCOc1ccc(CCNC(=O)c2ccc(N3CCCC3=O)cc2)cc1OCC`, `CCc1ccc(C(=O)COC(=O)c2n[nH]c3ccccc23)cc1` is lower in inhibition: 1.3% for the first, -0.2% for the second.

Going from `O=C1CN(CC(=O)Nc2ccc(SC(F)F)cc2)CCN1` to `CC(SCC(=O)Nc1ccc(S(=O)(=O)N2CCCCC2)cc1)C(=O)O` (stereo not given), the inhibition rises from 2.5% to 3.5%.

Going from `O=C(NCc1ccccc1)c1cccc(OCC(=O)N2CCN(C(=O)c3ccco3)CC2)c1` to `Cc1nc2ccccc2n1CC(=O)OCC(=O)NCc1ccccc1`, the inhibition falls from 2% to -3%.

First: CC1C(=O)Nc2ccccc2N1C(=O)C1CC1 (stereo not given)
Second: CCC1C(=O)N(C)CCc2ccccc21 (stereo not given)
The inhibition of the first is lower: -18% for the first, -5.7% for the second.

Going from `C/C=C/C(=O)N1c2ccccc2C(C)=CC1(C)C` to `CC1(C)c2ssc(=S)c2-c2ccccc2N1C(=O)CSC1=NCCS1`, the inhibition rises from -2.5% to 14.3%.

Going from `CN1C(=O)/C(=C2\SC(=S)N(C(CCC(=O)O)C(=O)O)C2=O)c2ccccc21` (stereo not given) to `CCCC(C(=O)O)N1C(=O)/C(=C2\C(=O)N(C)c3ccccc32)SC1=S` (stereo not given), the inhibition falls from 22.8% to 16.5%.

First: COC(=O)C1=NN(c2ccccc2)C2(S1)SC(C(C)=O)=C(C)N2c1ccccc1 (stereo not given)
Second: COC(=O)C1=C(C(=O)OC)SC(=C2C(=S)C(C)(C)N(C(=O)CC(C)C)c3ccccc32)S1
The inhibition of the first is lower: 9.2% for the first, 38.8% for the second.

Compared with `O=C(C1CCC(C(=O)N2CCc3ccccc32)CC1)N1CCc2ccccc21` (stereo not given), `O=C(/C=C/c1ccccc1)Oc1ccccc1C(=S)N1CCOCC1` is higher in inhibition: 3.2% for the first, 15.6% for the second.

Going from `Cc1ccc(/C=C/C(=O)CCC(=O)O)cc1` to `Cc1ccc(C(=O)CC(=O)c2cc(Cl)ccc2O)cc1`, the inhibition falls from -0.7% to -10.2%.

First: COc1cc(C2C3=C(CC(C)(C)CC3=O)OC3=C2C(=O)CC(C)(C)C3)cc([N+](=O)[O-])c1O
Second: CCOC(=O)c1c(NC(=S)Nc2cc([N+](=O)[O-])ccc2OC)sc2c1CCCCC2
The inhibition of the first is lower: 0.1% for the first, 28.1% for the second.

Going from `O=C(CC1SC(=O)N(Cc2cccc3ccccc23)C1=O)Nc1nccs1` (stereo not given) to `Cc1cccc(OCC(=O)N/N=C\c2cn(C)c3ccccc23)c1`, the inhibition falls from 9.8% to 5.4%.

Going from `Cc1csc(NC(=O)c2cc(C)oc2C)n1` to `Cc1cc(C)n(CC(=O)N/N=C/c2ccc3c(c2)OCO3)n1`, the inhibition rises from -8.4% to 12.1%.

Going from `CCOC(=O)c1sc(NC(=O)C2CCCO2)c(C(=O)OCC)c1C` (stereo not given) to `CCOC(=O)c1c(C)n(C)c2ccc(OCC(N)=O)cc12`, the inhibition rises from 11.4% to 16.5%.

Going from `FC(F)Oc1ccc(NC(=S)NN2CCOCC2)cc1` to `CN1CCN(NC(=S)Nc2ccc(OC(F)F)cc2)CC1`, the inhibition falls from -3.1% to -15.1%.

Compared with `CNC(=S)Nc1ccc(OC)c(OC)c1`, `COc1ccc(NC(=S)NN2CCN(C)CC2)cc1OC` is higher in inhibition: 7.4% for the first, 22.9% for the second.

First: CCc1ccc(NC(=S)NCc2ccccc2)cc1
Second: S=C(Nc1ccccc1)Nn1cnnc1
The inhibition of the first is lower: -2.6% for the first, 48.4% for the second.

Going from `Cc1ccc(C(=O)NC(=S)Nn2cnnc2)cc1` to `Cc1cccc(C(=O)CC(=O)c2cc(Cl)ccc2O)c1`, the inhibition falls from 12.4% to 5.2%.

Going from `COC(=O)c1nc(-c2ccccc2)oc1N1CCOCC1` to `O=C(O)c1csc(Cc2ccccc2)n1`, the inhibition rises from -4.7% to -2.4%.

Compared with `Cc1ccc(S(=O)(=O)N/N=C/c2ccc(OS(=O)(=O)c3ccc(C)c([N+](=O)[O-])c3)cc2)cc1`, `CCOC(=O)c1c2ccc(OCC(=O)N/N=C/c3ccc(Cl)cc3)cc2n2ccccc12` is higher in inhibition: 1.6% for the first, 33.2% for the second.

Compared with `O=C(/C=C/c1ccc(Br)cc1)c1ccc(NC2=NCCCS2)cc1`, `Fc1ccc(Nc2nc3ccccc3s2)cc1` is higher in inhibition: 1.6% for the first, 7.9% for the second.

First: O=c1cnnc(Nc2cccc(C(F)(F)F)c2)[nH]1
Second: Cc1cc(=O)[nH]c(Nc2cccc(C(F)(F)F)c2)n1
The inhibition of the first is lower: -10.6% for the first, -10.3% for the second.

Going from `COc1ccc(Nc2nc3ccc(OC)cc3s2)cc1` to `COc1ccc(Nc2nc(C)cc(=O)[nH]2)cc1`, the inhibition rises from -0.9% to 5.6%.

Going from `CN(C)CCCN(C(=O)c1cc2ccccc2oc1=O)c1nc2c(F)cccc2s1` to `CCCCOc1ccc(-c2c(C(=O)Nc3ccccc3)c(C)[nH]c(=S)c2C#N)cc1`, the inhibition rises from 7.5% to 13.9%.

First: O=C(CSc1n[nH]c(-c2cccs2)n1)N1CCN(S(=O)(=O)c2ccccc2)CC1
Second: COC(=O)c1ccc(NC(=O)CSc2n[nH]c(-c3ccncc3)n2)cc1
The inhibition of the first is lower: 8.5% for the first, 11.1% for the second.

Compared with `C#CCOCCOCCOCCNc1nc(N2CCOCC2)nc(N2CCN(C(=O)[C@H](C)n3cc(CCCN=C(N)N)nn3)CC2)n1`, `CCOC(=O)C1CCN(CCC(=O)Nc2ccc(Cl)cc2)CC1` is higher in inhibition: -9.8% for the first, 7.1% for the second.

First: Clc1cccc(Cl)c1NC1=NCCN1
Second: NC(=S)Nc1cccc2cnccc12
The inhibition of the first is lower: -30.9% for the first, 16.4% for the second.

First: c1cc(Nc2cccc3nccnc23)c2nccnc2c1
Second: N#Cc1cccc2cnccc12
The inhibition of the first is higher: 28.5% for the first, 9% for the second.

Compared with `Cc1ccnn1CC(=O)N/N=C/c1ccc2c(c1)OCO2`, `CCC1Oc2ccc(C)cc2N(CC(=O)NCc2ccco2)C1=O` (stereo not given) is higher in inhibition: -2.6% for the first, 6.6% for the second.

First: S=c1[nH]ncn1/N=C/c1ccccn1
Second: CCn1cc([N+](=O)[O-])c(C(=O)Nc2ccn(Cc3ccccc3F)n2)n1
The inhibition of the first is lower: 5.3% for the first, 8.3% for the second.

Going from `Oc1c(Br)cc(Br)cc1C=NCc1ccc(F)cc1` to `COc1ccc2c(C#N)c3ccccn3c2c1`, the inhibition rises from -4.2% to 39.7%.

Compared with `COc1ccc([C@@H]2C[C@H]3CN(c4ccccc4)C(=O)[C@]34CCCN24)c(OC)c1OC`, `COC(=O)c1c(NC(=S)Nc2cc(OC)c(Cl)cc2OC)sc2c1CCCCC2` is higher in inhibition: -8.3% for the first, 25.1% for the second.

First: Cc1nn(Cc2cccc(C(=O)NC3CCCCC3)c2)c(C)c1Cl
Second: CCOC(=O)c1c(C)n(C)c2cc(OCCN(CC)CC)ccc12
The inhibition of the first is lower: 7.3% for the first, 10.9% for the second.

`CCOC(=O)COc1ccc2c(C#N)c3ccccn3c2c1` was tested, and the inhibition was 41.4%.

For `CCC(C)C(=O)N1c2ccccc2C(=C2SC(C(=O)OC)=C(C(=O)OC)S2)C(=S)C1(C)C` (stereo not given), the inhibition was 63.8% (active).
In the case of `COC(=O)C1=C(C(=O)OC)SC(=C2C(=S)C(C)(C)N(C(=O)C(C)C)c3ccccc32)S1`, the inhibition is reported as 68% (active).
`CCCC(=O)N1c2ccccc2C(=C2SC(C(=O)OC)=C(C(=O)OC)S2)C(=S)C1(C)C` was tested, and the inhibition was 62.1% (active).
With `COC(=O)C1=C(C(=O)OC)SC(=C2C(=S)C(C)(C)N(C(=O)C3CC3)c3ccccc32)S1` the inhibition was 71.6% (active).
For `COc1ccc(NC(=S)Nn2cnnc2)cc1OC`, the inhibition was 61.2% (active).
With `Cc1ccc(NC(=S)Nn2cnnc2)cc1` the inhibition was 61.8% (active).
`CCc1ccc(NC(=S)Nn2cnnc2)cc1` was tested, and the inhibition was 54.2% (active).
With `FC(F)Oc1ccc(NC(=S)Nn2cnnc2)cc1` the inhibition was 55.2% (active).
For `O=c1cc(O)c2sc(Nc3ccc(F)cc3)nc2[nH]1`, the inhibition was 69.8% (active).
In the case of `COc1ccc(Nc2nc3[nH]c(=O)cc(O)c3s2)cc1`, the inhibition is reported as 50.2% (active).
In the case of `O=c1cc(O)c2sc(Nc3cccc(C(F)(F)F)c3)nc2[nH]1`, the inhibition is reported as 52.4% (active).
With `Brc1c(NC2=NCCN2)ccc2nccnc12` the inhibition was 54.4% (active).
For `O=C(Cn1nc(C(F)F)cc1C(F)F)N/N=C/c1ccc2c(c1)OCO2`, the inhibition was 92.9% (active).
With `O=C(CC(=O)c1cc(Cl)ccc1O)c1ccccc1` the inhibition was 59.9% (active).
`COC(=O)c1c(NC(=S)Nc2ccc(F)cc2[N+](=O)[O-])sc2c1CCCCC2` was tested, and the inhibition was 63% (active).
With `Nc1cccc2cnccc12` the inhibition was 68.5% (active).
With `N#Cc1c2ccc(OCC(N)=O)cc2n2ccccc12` the inhibition was 65.3% (active).
For `CCOC(=O)c1c2ccc(OCC(=O)N/N=C/c3ccccc3C(F)(F)F)cc2n2ccccc12`, the inhibition was 59.8% (active).
In the case of `CCOC(=O)c1c2ccc(OCC(=O)NN)cc2n2ccccc12`, the inhibition is reported as 81.3% (active).
